Screening results as filed in PubChem BioAssay.
Dicer inh = human Dicer pre-microRNA cleavage inhibition; cat-ELCCA pre-miR-21 Dicer processing, chemiluminescence; active compounds read high; Q9UPY3; z-score at 25 µM; actives 6% (n = 47,000); AID 1347074; in the data active = z-score above about 3, passing the limit was not always enough;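 note: plate controls were vehicle for no effect and no enzyme for full effect; higher signal means more uncleaved substrate so more Dicer inhibition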
The depositor's hits bear a star. The entries come from a sample that favours hits as a whole.

SMILES | Dicer inh
Clc1cc(Br)ccc1NC1=NCCS1 | 0.58
c1ccc(CNCCc2c[nH]c3ccccc23)cc1 | 3.2*
O=S(=O)(c1ccc(O)cc1)c1ccc(O)cc1 | 3.5*
CC(=O)OC1CCC2(C)C3CCC4(C)C(OC(C)=O)CCC4C3CC(O)[C@@]2(O)C1 (stereo partly specified) | 0.87
C=C1CC2(C)C(=CC1=O)CCC1C2CCC2(C)C(O)CCC12 (stereo unspecified) | 0.42
Cc1ccccc1-n1c(/C=C/c2ccc([N+](=O)[O-])o2)nc2ccccc2c1=O | 5.5*
Nc1ccc(Cc2ccc(N)cc2)cc1 | 7.6*
O=[N+]([O-])/C=C/c1ccc(Cl)cc1Cl | 3.5*
CNC(=O)O/N=C1\CC(C)(C)Cc2csc(SC)c21 | 2.6
COc1ccc(CN2CCN(Cc3ccc(Br)cc3)CC2)cc1 | -0.08
CN1C2CCC1CC(=NOC(=O)c1ccco1)C2 | -0.45
Cc1nc2c(Br)cc(Br)cc2c(=O)n1-c1cccc(C(F)(F)F)c1 | -0.26
Cc1oc2cc(OC(=O)N(C)C)ccc2c(=O)c1Oc1ccccc1Br | 1.2
Cc1ccc(CNCCc2ccc3c(c2)OCO3)cc1 | -1.6
O=c1c2ccccc2[nH]c(=S)n1-c1ccc(Br)cc1Cl | -3.8
Fc1cccc(CN2CCN(Cc3ccccc3Cl)CC2)c1 | 6.4*
Cc1onc(-c2ccccc2Cl)c1C(=O)Nc1ccc(Cl)cc1C(=O)c1ccccc1 | -0.94
CCC(=O)OC1CCC2C3CCC4=CC(=O)CCC4(C)C3CCC12C (stereo unspecified) | -1.9
OC(CN1CC=C(c2ccccc2)CC1)C(F)(F)F (stereo unspecified) | 1.1
CC(=O)N1N=C2C3CCN(CC3)C2C1c1cccc(F)c1 (stereo unspecified) | -0.66
C[C@]12CCC3[C@@H](CC[C@@H]4C[C@H](O)CC[C@]34C)[C@@H]1CCC2=O (stereo partly specified) | 0.03
COCc1cc(OC(=O)N(C)C)nc(Cc2c(Cl)cccc2Cl)n1 | 0.6
CC(N)[C@H](O)c1ccc(O)c(O)c1 (stereo partly specified) | 4.1*
Cc1cccc(Cl)c1NC1=NCCCS1 | 0.14
C/C(=C\c1ccc([N+](=O)[O-])cc1)[N+](=O)[O-] | 2.7
SMILES | Dicer inh
CC1(C)CN=C(NCc2cccnc2)S1 | 1.8
CCCCCOc1ccc(C2SCC(=O)Nc3c2c(=O)[nH]n3C(C)C)cc1 (stereo unspecified) | -0.28
CCN1CCN(c2ncnc3nc[nH]c23)CC1 | 0.02
CSc1ccc(CN2CCN(Cc3ccc(F)cc3)CC2)cc1 | 2.4
CC12CCC(=O)C=C1C=CC1C2CCC2(C)C1CC[C@]2(C)O (stereo partly specified) | -1.2
Clc1ccccc1CC1=NCCN1 | 1.1
C=CCSc1nnc(OC(=O)N(C)C)n1-c1cccc(C(F)(F)F)c1 | 0.96
CCc1ccc(CNCCc2ccc3c(c2)OCO3)cc1 | 0.83
O=c1c2ccccc2nc(C(F)(F)F)n1-c1ccccc1 | 2.8
Cc1nc(COc2ccc(/C(N)=N/OC(=O)N(C)C)cc2)cs1 | -1.7
c1coc(CNCCc2ccc3c(c2)OCO3)c1 | 7.7*
Clc1ccc(C2NN=C3C4CCN(CC4)C32)cc1Cl (stereo unspecified) | 0.36
Clc1ccccc1CN1CCN(Cc2ccc3c(c2)OCO3)CC1 | 3.9*
O=C1/C(=C\c2ccc(C(F)(F)F)cc2)N2CCC1CC2 | 0.28
Cc1cccc(CNCCc2c[nH]c3ccccc23)c1 | 0.46
CCCn1c(C)c(C(=O)OCC)c2cc(O)ccc21 | 6.8*
O=c1c2ccccc2nc(/C=C/c2ccc3c(c2)OCO3)n1-c1ccccc1O | 2.7
CC1CN=C(Nc2cccc(C(F)(F)F)c2)S1 (stereo unspecified) | 0.02
COc1ccccc1N1CCN(Cc2ccccc2F)CC1 | -1.6
COc1ccc(CCNCc2ccc3c(c2)OCO3)cc1OC | 0.06
CCOC(=O)C1=C(C)OC(N)=C(C#N)C12C(=O)Nc1ccccc12 (stereo unspecified) | 2.2
O=c1c2ccccc2nc(/C=C/c2ccco2)n1-c1cccc(O)c1 | 2.2
O=C1C2CCN(CC2)C1CSc1ccc(Cl)cc1 (stereo unspecified) | -0.31
Cc1cccc(NC(c2ccc(N(C)C)cc2)c2ccc3ccc(C)nc3c2O)n1 (stereo unspecified) | 2
Cc1nc(Cc2c(Cl)cccc2Cl)nc(OC(=O)N(C)C)c1Cl | -0.81
SMILES | Dicer inh
COc1ccc(OC)c(NC2=NCCS2)c1 | 3.1*
COCc1cc(OC(=O)N(C)C)nc(-c2cccc(C)c2)n1 | 0.37
N#Cc1ccc(NC(=O)c2c(F)cccc2F)cc1C(F)(F)F | 1.3
CCc1ccc(CNCCc2c[nH]c3ccccc23)cc1 | -0.52
O=C1CSC(c2ccc3c(c2)OCO3)c2c(n(C3CCCCC3)[nH]c2=O)N1 (stereo unspecified) | -0.81
CC12CN3CC(C)(CN(C1)C3c1cccnc1)C2=O (stereo unspecified) | -0.99
O=C(c1ccco1)c1cn(Cc2ccc(Br)cc2)c2ccccc12 | -0.67
CC(C)(C)OC(=O)N[C@@H](CCCN=C(N)N[N+](=O)[O-])C(=O)O | 0.75
OCC12COC3c4ccccc4C(OC1)N32 (stereo unspecified) | 5.6*
NCCCCNc1ccc([N+](=O)[O-])c2cccnc12 | 0.15
CN(C)C(=O)Oc1ccc(Br)cc1C(=O)Nc1ccc(F)cc1 | 4.4*
CSc1ccc(CN2CCN(Cc3ccc(Cl)cc3)CC2)cc1 | 0.08
COc1cc2c(=O)n(-c3ccccc3)c(=S)[nH]c2c(OC)c1OC | -0.35
Cc1c(CCN)c2cccc3c2n1CCC3 | 3.5*
CC(=O)CC(c1ccc([N+](=O)[O-])cc1)c1c(OC(C)=O)c2ccccc2oc1=O (stereo unspecified) | -0.15
Cc1cccc(NC2=NCC(C)S2)c1 (stereo unspecified) | -0.23
CCCC(C)C1(CC)C(=O)NC(=O)NC1=O (stereo unspecified) | 3.7*
Fc1ccccc1CCNCc1ccc2c(c1)OCO2 | 1.5
O=C1C(=Cc2ccco2)C(=O)N(c2ccccc2)C(=S)N1c1ccccc1 | 3.3*
COc1ccc(C2SCC(=O)Nc3c2c(=O)[nH]n3C2CCOC(C)(C)C2)cc1 (stereo unspecified) | -0.66
O=c1c2cc(Br)cc(Br)c2[nH]c(=S)n1-c1ccc2c(c1)OCCO2 | 2.3
CSC(=NCc1ccccc1Cl)N/C(N)=N\[N+](=O)[O-] | 0.91
CNC(=O)Oc1noc2ccc(Cl)cc12 | -0.49
Cc1nc2ccccc2c(=O)n1-c1cc(F)c(F)cc1F | -0.79
COc1cccc(CNC2CN3CCC2CC3)c1OC (stereo unspecified) | -1.2
SMILES | Dicer inh
CC(=O)OC1CCC2C3CCC4CCC(=O)CC4(C)C3CCC12C (stereo unspecified) | -2.1
CN(CCC#N)c1ccc(C=C2C(=O)NC(=S)NC2=O)cc1 | -1.4
CCOC(=O)c1c(C)nc2c(C3CCCN3C)cccn12 (stereo unspecified) | -0.52
COc1ccccc1CCNCc1ccc2c(c1)OCO2 | 3.3*
Cc1nc2cc(Cl)ccc2c(=O)n1-c1ccc(F)cc1 | -0.39
COCc1cc(OC(=O)N(C)C)nc(-c2cc(Cl)cc(Cl)c2)n1 | -0.35
CNc1ccc(Br)cc1C(=O)c1ccc(Cl)cc1 | -2.1
CC12CN3CC(C)(CN(C1)C3c1ccco1)C2O (stereo unspecified) | -1.1
COc1ccc(O)c(C(C)(C)C)c1 | 3.8*
